Assay results taken from ChEMBL document CHEMBL3433997, “St. Jude Leishmania screening dataset” (2016).

molecular target: Solute carrier family 2, facilitated glucose transporter member 1 (Homo sapiens) (UniProt P11166); assay: ST_JUDE_LEISH: Cytotoxicity at 2uM final concentration against transgenic Leishmania Mexicana promastigotes LmGLUT1 that are glucose transport deficient and complemented with the human glucose transporter GLUT1. Activity is measured by DNA content using SYBR green in vitro; type: functional
Sequence (P11166 whole entry): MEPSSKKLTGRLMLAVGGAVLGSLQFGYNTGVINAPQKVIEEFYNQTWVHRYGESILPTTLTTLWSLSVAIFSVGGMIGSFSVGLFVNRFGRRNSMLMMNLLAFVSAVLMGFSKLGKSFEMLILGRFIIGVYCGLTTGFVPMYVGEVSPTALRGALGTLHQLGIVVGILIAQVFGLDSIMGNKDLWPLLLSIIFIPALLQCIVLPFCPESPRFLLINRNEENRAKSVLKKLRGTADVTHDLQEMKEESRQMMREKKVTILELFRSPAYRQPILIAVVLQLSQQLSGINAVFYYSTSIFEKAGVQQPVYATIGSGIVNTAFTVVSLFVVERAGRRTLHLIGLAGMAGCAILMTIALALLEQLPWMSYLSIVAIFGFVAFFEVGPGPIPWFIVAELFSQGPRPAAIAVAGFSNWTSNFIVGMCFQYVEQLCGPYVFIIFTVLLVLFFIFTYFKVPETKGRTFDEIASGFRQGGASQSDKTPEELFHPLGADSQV

Row | SMILES | inhibition
1 | CC(C)C[C@H](NC(=O)c1cc(-c2ccc(C(C)(C)C)cc2)no1)C(=O)O.CC(C)C[C@H](NC(=O)c1conc1-c1ccc(C(C)(C)C)cc1)C(=O)O | 1.21%
2 | Cc1cc(N2CCN(C(=O)OC(C)(C)C)CC2)ccc1N | 6.77%
3 | COc1cccc(NC(=O)Nc2cc(C)nc3ccccc23)c1 | 4.17%
4 | CC(C)CN1CCC(COc2ccc3ncn(-c4cc(O[C@H](C)c5ccccc5C(F)(F)F)c(C(N)=O)s4)c3c2)CC1 | 77.7%
5 | COc1ccc(-c2cccc(NC(=O)c3ccc(F)cc3)c2)cc1CNC(C)C | 1.85%
6 | O=C1OC(c2ccccc2)(c2ccccn2)CN1C1CCN(Cc2cccn2-c2ccc(Cl)cc2)CC1 (stereo not given) | 2.2%
7 | COc1ccc(C(=O)COc2cccc(/C=C/C(=O)O)c2)cc1OC | 0.26%
8 | c1ccc(-c2ccc(-c3csc(Nc4ccncc4)n3)cc2)cc1 | 0.44%
9 | CN1CCN(Cc2cc3cc(NC(=O)/C=C/c4cccc(Cl)c4)ccc3s2)CC1 | 0.65%
10 | COc1cccc(C=NN=c2cc(C)[nH]c3ccccc23)c1 | 3.57%
11 | O=C(Nc1ccccc1)N(Cc1cccc(-c2cccc(CNCc3ccc4c(c3)OCO4)c2)c1)C1CCN(Cc2ccccc2)CC1 | 0.53%
12 | N#Cc1ccc(CN2CCCN(c3ccc(NC(=O)c4ccc(F)cc4)cc3)CC2)cc1 | 2.88%
13 | COc1ccccc1-n1c(SCC(=O)Nc2ccccc2F)nc2cccnc21 | 2.95%
14 | N#Cc1ccc2c(c1)CCN(CCC1CCC(NC(=O)c3cc4cccc([N+](=O)[O-])c4[nH]3)CC1)C2 (stereo not given) | 10.1%
15 | O=C(Nc1ccccc1F)NC1CCN(c2ccnc(Nc3ccc(F)cc3)n2)C1 (stereo not given) | 0.46%
